Assay results from PubChem BioAssay.
The source made the active and inactive calls.

What was measured:
[1] = system: Plasmodium falciparum Sir2 (PF13_0152, Sir2A); assay: Plasmodium falciparum Sir2A binding compounds – biochemical, small-molecule microarray, 635 nm fluorescence, primary screen (AID 1098); details: fluorescence 635 nm, higher = more signal;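 further: score merges spot fluorescence intensity with its signal-to-noise ratio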
[2] = probe aDKK1 binding to arrayed compounds – biochemical, biotinylated probe, 635/667 nm fluorescence, primary screen (AID 1099); details: small-molecule microarray, higher = more signal;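 further: score merges 667nm spot fluorescence with signal to noise across triplicate slides; reference of the scale not given here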
[3] = probe aCHRDL2 binding to arrayed compounds – biochemical, biotinylated probe, 635/667 nm fluorescence, primary screen (AID 1100); details: small-molecule microarray, higher = more signal
[4] = change in splice reporter luminescence, either direction, cell-based, HEK293, spliceosome inhibition project, primary screen (AID 1101); details: HEK293 splicing luciferase reporter, 24 h, higher = more signal, called active from +8 up or from −8 down;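 further: HEK293 cells carrying a splicing-competent luciferase reporter gene; test concentration not given here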
[5] = target: Fibroblast growth factor 10 (Homo sapiens) (UniProt O15520); assay: compounds binding fibroblast growth factor 10 – biochemical, small-molecule microarray, 635 nm fluorescence, primary screen (AID 1102); details: FGF10 binding, fluorescence 635 nm, higher = more signal
Fibroblast growth factor 10 (Homo sapiens), sequence (O15520 whole entry, looked up): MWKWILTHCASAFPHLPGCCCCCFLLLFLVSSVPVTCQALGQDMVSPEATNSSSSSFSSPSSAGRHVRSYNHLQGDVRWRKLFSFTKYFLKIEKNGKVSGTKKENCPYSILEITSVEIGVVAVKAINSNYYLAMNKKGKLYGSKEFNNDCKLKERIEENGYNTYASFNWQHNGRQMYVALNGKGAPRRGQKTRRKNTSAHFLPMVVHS

[6] = system: glycogen synthase kinase-3 (GSK3A per assay name; protocol says GSK3B); assay: compounds binding glycogen synthase kinase-3 – biochemical, small-molecule microarray, 635 nm fluorescence, GSK3A, primary screen (AID 1103); details: fluorescence 635 nm, higher = more signal; further: the record names both GSK3A and GSK3B
[7] = target: Epidermal growth factor receptor (Homo sapiens) (UniProt P00533); assay: compounds binding epidermal growth factor receptor – biochemical, small-molecule microarray, 635 nm fluorescence, primary screen (AID 1104); details: EGFR binding, higher = more signal;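 further: score merges 667 nm emission intensity with spot signal to noise over triplicate slides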
Epidermal growth factor receptor (Homo sapiens), sequence (P00533 whole entry, looked up): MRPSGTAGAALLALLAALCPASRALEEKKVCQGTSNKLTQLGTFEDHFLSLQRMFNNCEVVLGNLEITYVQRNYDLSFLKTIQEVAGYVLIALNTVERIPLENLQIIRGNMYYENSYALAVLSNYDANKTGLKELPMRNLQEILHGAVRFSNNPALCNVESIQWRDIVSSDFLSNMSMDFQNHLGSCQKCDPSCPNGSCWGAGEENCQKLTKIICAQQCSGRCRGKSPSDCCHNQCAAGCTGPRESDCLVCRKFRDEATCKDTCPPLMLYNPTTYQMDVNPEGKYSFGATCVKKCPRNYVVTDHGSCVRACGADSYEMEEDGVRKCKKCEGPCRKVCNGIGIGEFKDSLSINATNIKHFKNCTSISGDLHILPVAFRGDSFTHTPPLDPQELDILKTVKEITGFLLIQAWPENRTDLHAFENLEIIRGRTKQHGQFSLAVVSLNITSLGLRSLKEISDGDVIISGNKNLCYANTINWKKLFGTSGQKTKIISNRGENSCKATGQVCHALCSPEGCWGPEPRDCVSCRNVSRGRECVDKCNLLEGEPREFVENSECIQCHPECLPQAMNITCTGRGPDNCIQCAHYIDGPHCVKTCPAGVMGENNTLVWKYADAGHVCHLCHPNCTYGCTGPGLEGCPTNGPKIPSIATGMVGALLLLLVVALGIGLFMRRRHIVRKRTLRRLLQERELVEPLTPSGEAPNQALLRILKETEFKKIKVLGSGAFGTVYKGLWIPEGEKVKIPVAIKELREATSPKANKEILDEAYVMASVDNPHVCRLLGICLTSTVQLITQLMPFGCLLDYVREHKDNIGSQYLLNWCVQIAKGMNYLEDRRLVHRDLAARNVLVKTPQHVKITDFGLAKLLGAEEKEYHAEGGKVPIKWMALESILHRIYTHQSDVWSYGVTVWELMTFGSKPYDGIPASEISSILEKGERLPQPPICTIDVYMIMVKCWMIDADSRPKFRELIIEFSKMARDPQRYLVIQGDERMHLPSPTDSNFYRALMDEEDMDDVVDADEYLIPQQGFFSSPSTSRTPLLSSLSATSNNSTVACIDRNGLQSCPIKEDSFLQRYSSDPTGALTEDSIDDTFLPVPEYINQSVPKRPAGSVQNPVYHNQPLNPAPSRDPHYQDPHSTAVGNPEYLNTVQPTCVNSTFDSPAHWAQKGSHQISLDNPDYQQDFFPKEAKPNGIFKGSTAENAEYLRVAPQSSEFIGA

[8] = target: Follistatin-related protein 3 (Homo sapiens) (UniProt O95633); assay: compounds binding follistatin-related protein 3 – biochemical, small-molecule microarray, 635 nm fluorescence, primary screen (AID 1105); details: FSTL3 binding, higher = more signal;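 further: score merges emission near 667 nm and signal to noise per printed spot across three slides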
Follistatin-related protein 3 (Homo sapiens), sequence (O95633 whole entry, looked up): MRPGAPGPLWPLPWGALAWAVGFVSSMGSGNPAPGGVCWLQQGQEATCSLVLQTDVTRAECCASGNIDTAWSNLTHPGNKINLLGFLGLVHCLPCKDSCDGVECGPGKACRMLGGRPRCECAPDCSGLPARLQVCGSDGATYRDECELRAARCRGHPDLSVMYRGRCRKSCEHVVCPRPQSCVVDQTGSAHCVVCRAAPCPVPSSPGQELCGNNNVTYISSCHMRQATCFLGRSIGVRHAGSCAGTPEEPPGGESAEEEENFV

[9] = target: Dickkopf-related protein 1 (Homo sapiens) (UniProt O94907); assay: small molecules binding DKK1 protein – biochemical, small-molecule microarray, 635 nm fluorescence scan, primary screen (AID 1106); details: higher = more signal;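 further: score merges emission near 667 nm with signal to noise over three replicate slides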
Dickkopf-related protein 1 (Homo sapiens), sequence (O94907 whole entry, looked up): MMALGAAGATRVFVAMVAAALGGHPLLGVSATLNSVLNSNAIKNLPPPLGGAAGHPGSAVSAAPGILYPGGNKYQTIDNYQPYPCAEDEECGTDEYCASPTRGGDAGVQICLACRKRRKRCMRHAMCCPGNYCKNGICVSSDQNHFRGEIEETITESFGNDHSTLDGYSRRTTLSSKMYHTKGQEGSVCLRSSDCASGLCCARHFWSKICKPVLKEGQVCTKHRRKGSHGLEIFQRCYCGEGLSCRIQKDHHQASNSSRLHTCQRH

[10] = system: Inhibin beta A chain (activin A); assay: small molecules binding activin A – biochemical, small-molecule microarray, 635 nm fluorescence scan, primary screen (AID 1107); details: INHBA, higher = more signal;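 further: mouse activin A protein probed at 4.33 µg/mL on printed slides; score merges bound-protein fluorescence near 667 nm with spot signal-to-noise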

SMILES	composite z-score [1]	composite z-score [2]	composite z-score [3]	z-score [4]	composite z-score [5]	composite z-score [6]	composite z-score [7]	composite z-score [8]	composite z-score [9]	composite z-score [10]
COCCOC(=O)N1C(=O)[C@@]2(c3ccccc31)[C@H](c1ccc(OCCO)cc1)N1[C@H](c3ccccc3)[C@H](c3ccccc3)OC(=O)[C@H]1[C@@H]2C(=O)N1CCN(c2ncccn2)CC1	1.22	0.639	0.539	-0.483 (inactive)	1.42	1.34	0.791	1.44	1.09	0.943
O=C1c2ccccc2[C@](Cc2ccccc2I)(C(=O)O)[C@H](c2ccc(CO)cc2)N1Cc1ccccc1	1.39	0.486	0.736	0.188 (inactive)	-0.011	-0.0481	-0.964	-0.509	-0.69	-0.309
COCCOC(=O)N1C(=O)[C@@]2(c3cc(C#CC4(O)CCCCCC4)ccc31)[C@H](C(=O)NC[C@H](O)c1ccccc1)[C@H]1C(=O)O[C@H](c3ccccc3)[C@H](c3ccccc3)N1[C@@H]2c1ccc(O)cc1	1.36	0.203	0.316	0.209 (inactive)	0.779	1.29	-0.0406	0.334	-0.0026	0.386
COC(=O)[C@@]1(Cc2ccccc2)[C@H]2c3cc(C(=O)N4CCCC4)n(Cc4ccc(C(F)(F)F)nc4)c3C[C@H]2CN1C(=O)c1ccccc1	1.28	0.568	1.02	-0.434 (inactive)	0.881	1.32	0.0424	1.1	-0.269	0.634
COc1cc(OC)c(C(O)C2C=CC3C(=O)N(c4ccccc4)C(=O)C3N2Nc2ccccc2F)cc1Br (stereo not given)	0.76	0.805	0.95	0.484 (inactive)	0.97	0.0826	0.256	1.45	-0.351	0.625
C=C(C(=O)CC[C@@H](OC(C)=O)c1cccc(OCCO)c1)C(C)C	1.24	-0.136	0.114	2.37 (inactive)	0.0186	-0.664	-0.649	-0.0718	-0.375	1.35
O=C1O[C@@H](c2ccccc2)[C@@H](c2ccccc2)N2[C@@H](c3ccc(OCCO)cc3)[C@]3(C(=O)Nc4ccc(C#CCCO)cc43)[C@@H](C(=O)Nc3nc4ccccc4s3)[C@H]12	1.08	0.49	0.683	-0.288 (inactive)	0.975	1.29	0.367	1.08	0.0321	0.655
CCCCC(O)C1C=CC2C(=O)NC(=O)C2N1Nc1ccccn1 (stereo not given)	1.1	0.0006	-0.0537	2.17 (inactive)	-0.0249	0.0652	0.207	-0.404	0.0816	0.555
[N-]=[N+]=Nc1ccccc1[C@@H]1OC(c2ccc(OCCCO)cc2)=N[C@]1(Cc1ccccc1)C(N)=O	0.807	0.818	0.578	0.336 (inactive)	-0.121	-0.235	-0.236	-0.294	-0.205	0.982
CC(C)CNC(=O)[C@@H]1c2ccccc2C(=O)N(Cc2ccccc2)[C@H]1c1ccc(CO)cc1	0.0346	0.282	0.96	-0.18 (inactive)	-0.787	0.0758	-1.35	-1.38	-1.05	-0.217
C#CCN(C/C=C/c1ccccc1)[C@H](CO[Si](C)(C)C(C)(C)C)c1ccccc1	0.209	-0.454	-0.541	-0.736 (inactive)	0.108	-0.871	-0.468	-0.261	-0.156	-0.0543
NC(=O)N1C(=O)C2C(C1=O)C1C=C(CCCO)C2C(c2ccc(CN3CCCC3)cc2)N1Cc1cccc(OC(F)(F)F)c1 (stereo not given)	0.488	0.084	0.263	-0.443 (inactive)	0.374	0.686	0.634	0.719	0.723	1.59
N[C@@H](Cc1ccccc1)Cn1cc(C2(O)CCCCC2)nn1	-0.431	-0.149	0.174	0.242 (inactive)	-0.493	-0.507	0.0669	-0.133	-0.0564	-0.239
COCC(=C=CC[C@@H](O)c1ccc(OCCO)cc1)C[C@@H](O)COCc1ccccc1	0.804	-0.0148	0.548	-1.83 (inactive)	1.52	0.611	0.158	0.939	-0.0983	1.42
CN(C)C(=O)[C@]1(Cc2ccccc2CN=[N+]=[N-])N=C(c2ccc(OCCCO)cc2)O[C@@H]1c1ccccc1N=[N+]=[N-]	1.18	0.805	0.884	-1.27 (inactive)	0.939	0.631	-0.205	0.264	-0.0994	0.814
CCCCC(=C=CC[C@@H](O)c1cccc(OCCO)c1)CCO	1.36	-0.252	0.254	0.413 (inactive)	0.504	-0.224	-0.556	-0.254	-0.591	0.134

SMILES	composite z-score [1]	composite z-score [2]	composite z-score [3]	z-score [4]	composite z-score [5]	composite z-score [6]	composite z-score [7]	composite z-score [8]	composite z-score [9]	composite z-score [10]
C=CC[C@]1(C(=O)NCCCOC)N=C(c2ccc(OCCCO)cc2)O[C@H]1c1ccccc1	1.08	0.107	1.05	-0.318 (inactive)	-0.418	0.94	-1.69	-0.0778	-1.13	-0.112
CN1C(=O)[C@]2(CCS(=O)(=O)c3ccccc3)N=C(c3ccc(OCCCO)cc3)O[C@@H]2c2ccccc21	1.38	0.0991	0.89	-0.674 (inactive)	0.458	1.33	-0.0528	0.669	0.367	0.3
NC(=O)NCC#Cc1ccc2c(c1)[C@]1(C(=O)N2)[C@H](C(=O)Nc2nc3ccccc3s2)[C@H]2C(=O)O[C@H](c3ccccc3)[C@H](c3ccccc3)N2[C@@H]1c1ccc(OCCO)cc1	-0.478	0.738	1.13	1.37 (inactive)	0.253	-0.95	0.0294	0.559	-0.52	0.765
COCCOC(=O)N1C(=O)[C@@]2(c3cc(C#CC4=CCCCC4)ccc31)[C@H](C(=O)N1CCc3cc(OC)c(OC)cc3C1)[C@H]1C(=O)O[C@H](c3ccccc3)[C@H](c3ccccc3)N1[C@@H]2c1ccc(O)cc1	1.04	0.26	-0.0061	-0.258 (inactive)	0.438	1.12	1.32	0.583	0.391	0.732
COC(=O)[C@@]1(Cc2ccc(F)cc2)[C@H]2c3cc(C(=O)N(C)C)n(CCN4CCOCC4)c3C[C@H]2CN1C(=O)c1ccccc1	0.756	1.72	0.868	-0.575 (inactive)	1.03	1.12	0.045	-0.265	-0.431	0.84
CCCCN1CC=CC23O[C@@H]4/C=C\CCC(C)OC(=O)C4[C@H]2C(=O)N(C(C)CO)[C@@H]3C1=O (stereo not given in full)	0.356	-0.463	-0.471	1.07 (inactive)	-0.816	-0.937	-0.659	-0.719	-0.127	1.19
Cc1ccc(S(=O)(=O)N2[C@@H](c3ccccc3)C(C(=O)O)=CC[C@H]2c2ccc(C#N)cc2)cc1	1.16	0.543	0.864	-0.0152 (inactive)	0.888	0.379	0.0164	0.273	-0.522	0.667
CCOC(=O)C1=CC[C@@H](c2ccccc2Cl)N(S(=O)(=O)c2ccc(C)cc2)[C@H]1c1cccc(OC)c1	0.662	-0.0972	-0.335	0.751 (inactive)	0.331	0.269	-0.055	0.536	-0.237	0.406
COCCOC(=O)N1C(=O)[C@@]2(c3cc(C#CC4=CCCCC4)ccc31)[C@H](c1ccc(OCCO)cc1)N1[C@H](c3ccccc3)[C@H](c3ccccc3)OC(=O)[C@H]1[C@@H]2C(=O)N1CCCCCCC1	0.959	1.43	1.16	-1.07 (inactive)	1.02	1.33	0.513	1.46	1.01	1.7
C=C(CC1([C@@H](NP(=O)(c2ccccc2)c2ccccc2)[C@H]2C[C@@H]2CCN(C(=O)OCC)S(=O)(=O)c2ccc(C)cc2)CC1)c1ccccc1	0.827	1.31	1.23	-2.39 (inactive)	0.429	0.288	0.0577	0.748	-0.636	1.17
CCCC[C@@H](O)C1=C(COC)Cn2c(=O)n(-c3ccccc3)c(=O)n2[C@H]1CO	-0.0092	-0.399	-0.318	-0.446 (inactive)	0.035	0.0617	-0.464	-0.0013	-0.184	0.749
COc1ccc(CCNC(=O)[C@@]2(Sc3ccc(C)cc3)CC(=O)N(Cc3cc(C(F)(F)F)cc(C(F)(F)F)c3)[C@@H]2c2ccc(CO)cc2)cc1	0.629	0.18	1.14	0.257 (inactive)	-1.59	-0.655	-1.81	-0.927	-1.88	-0.497
Cc1ccc(F)cc1S(=O)(=O)N[C@@H]1CCN(Cc2ccc3c(c2)OCO3)C1	0.0014	-0.247	-0.289	-0.0924 (inactive)	-0.24	-0.191	0.0122	-0.272	0.537	0.528
COCCOC(=O)N1C(=O)[C@@]2(c3cc(C#CCC(C(=O)OC)C(=O)OC)ccc31)[C@H](C(=O)N1CCc3cc(OC)c(OC)cc3C1)[C@H]1C(=O)O[C@H](c3ccccc3)[C@H](c3ccccc3)N1[C@@H]2c1ccc(O)cc1	0.86	0.148	0.0085	1.5 (inactive)	1.24	0.636	0.868	1.47	1.62	0.418
C=CCN1C(=O)[C@]2(O[C@H](CCn3cc([C@H](O)c4ccccc4)nn3)[C@@H]([Si](C)(C)c3ccc(OC)cc3)[C@@H]2C)c2cc(N3C(=O)c4cccc5cccc3c45)ccc21	0.783	-0.168	0.195	-1.18 (inactive)	0.57	-0.549	-0.795	0.187	-0.857	-0.302
CN(C)CCCC[C@@H]1NC(=O)[C@@H]2C[C@H](C(=O)NCc3ccc(F)cc3)[C@H](c3ccc(O)cc3)N2C1=O	1.56	-0.126	-0.0292	0.104 (inactive)	1.47	0.941	0.176	0.0719	0.2	-1.43
